# This is one part of a sample in which hits are shown more often than they occur.
# CBX7 inh = inhibitors of human CBX7 binding to H3K27me3 peptide. O95931. AlphaScreen His6-CBX7 / biotin-H3K27me3 peptide binding; hits give low values. normalised signal (fraction of DMSO) (concentration not given with the values). 1.1% of 66,000 active; in the data active = normalised signal below about 0.5
# Target sequence (O95931 whole entry, looked up): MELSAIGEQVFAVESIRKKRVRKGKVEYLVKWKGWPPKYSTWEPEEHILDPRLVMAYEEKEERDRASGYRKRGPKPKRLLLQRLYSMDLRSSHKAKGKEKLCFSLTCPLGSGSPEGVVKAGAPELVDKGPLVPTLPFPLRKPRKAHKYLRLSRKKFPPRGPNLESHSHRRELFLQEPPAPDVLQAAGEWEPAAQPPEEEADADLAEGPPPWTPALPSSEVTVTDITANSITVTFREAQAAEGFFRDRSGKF
# Numbers stand for hits; i = inactive.
SMILES,CBX7 inh
Cc1ccc2nc(-c3ccccn3)c(Nc3ccccc3)n2c1,0.109
COc1cccc(Nc2nc(-c3ccc(F)cc3)cs2)c1,0.465
Cc1ccc(Nc2c(-c3ccccn3)nc3cc(C)ccn23)cc1,0.000961
CCOC(=O)c1cccc(NS(=O)(=O)c2ccc3c(c2)CCN3C(=O)CC)c1,i
COc1ccccc1CNc1ccc2c(c1)ncn2C(C)(C)C,i
COc1ccc(S(=O)(=O)NCCc2c(C)[nH]c3ccc(C)cc23)cc1,0.45
CCn1c(SCCOc2ccc(Cl)cc2)nc2ccccc21,i
Cc1ccc(C(=O)NCc2cc(-c3nn(C)c(=O)c4ccccc34)ccc2C)cc1,i
COc1ccc(-c2nc(-c3cccc(F)c3)[nH]c2-c2ccc(OC)cc2)cc1,i
CCCCSc1oc(-c2ccccc2)nc1S(=O)(=O)c1ccc(F)cc1,i
Cc1ccc2c(c1)NC(=O)C(CC(=O)NC1CCCCCC1)O2 (stereo unspecified),i
COc1cccc(NC2c3ccccc3C(=O)N2Cc2ccccc2)c1 (stereo unspecified),i
CCCC(=O)Nc1ccc(Cl)c(-c2nc3ncccc3o2)c1,i
CCOc1cc2c(cc1OCC)C1C(C(=O)Nc3cc(C)ccn3)c3ccccc3C(=O)N1CC2 (stereo unspecified),0.19
CCOC(=O)c1cnc2c(C)c(Cl)ccc2c1Nc1cc(C)ccc1OC,i
CCn1c(COc2cccc3cccnc23)nnc1SCC(=O)OC,i
COc1ccc(-c2noc(N(C)CC(=O)Nc3cc(C)on3)n2)cc1,0
Cc1cccc(OCCn2c(NC(=O)c3ccccc3Cl)nc3ccccc32)c1,0.34
COc1ccc(CN2C(=O)c3cccnc3C2Nc2ccc(Br)cc2F)cc1 (stereo unspecified),0.192
CCOC(=O)c1cnc2ccc(OCC)cc2c1NCCCN(CC)CC,i
COc1ccc(CN2CCCC(C(=O)Nc3ccc(OC)c(OCC(C)C)c3)C2)cc1OC (stereo unspecified),i
O=C(Nc1ccc(S(=O)(=O)N2CCCCC2)cc1)c1cc2c(s1)-c1ccccc1OC2,i
CCN(CC)CCCNC(=O)c1ccc2c(c1)NC(=O)C1CCCN21 (stereo unspecified),i
O=C(Nc1cccc2cccnc12)c1ccccc1O,i
Cc1cc(C)cc(C(=O)N2CC(=O)Nc3ccc(C)cc3C2c2ccc(F)cc2)c1 (stereo unspecified),i
SMILES,CBX7 inh
CCOc1ccc(N2C(=O)c3ccccc3C2Nc2ccc(C)cc2)cc1 (stereo unspecified),i
CCCN1CCCc2cc(CN(CCCOC)C(=O)Nc3ccc(OCC)cc3)ccc21,0.233
O=C(Cn1nnc(-c2ccccc2F)n1)N1CCOCC1,i
COc1ccc(-c2nc(-c3ccccc3)c(-c3ccc(Cl)cc3)[nH]2)cc1,i
CCOc1ccc(C(=O)Nc2ccc3nc(N4CCC(C)CC4)cc(C)c3c2)cc1,i
CCn1cnc2cc(NCc3ccccc3Cl)ccc21,i
Cn1c(CNc2ccccc2O)nc2ccccc21,0.46
COc1ccc(N(C)S(=O)(=O)c2ccc3c(c2)CCN3C(C)=O)c(OC)c1,i
Fc1ccccc1-c1nc(-c2ccccc2)c(-c2ccc(Sc3ccccc3)cc2)[nH]1,i
CN(C)S(=O)(=O)c1ccc(C(=O)Nc2c(C(N)=O)oc3ccccc23)cc1,i
COc1ccc(CN(C)CCc2ccccn2)cc1,i
COc1ccc(Nc2nc(-c3ccccc3Cl)nc3ccccc23)cc1,i
CC(=O)N1c2ccc(S(=O)(=O)N3CCN(c4cc(C)ccc4C)CC3)cc2CC1C (stereo unspecified),i
CCn1cnc2cc(NCc3ccccc3OC)ccc21,i
C#CCN1CC(COc2ccc(Cl)cc2)OC1=O (stereo unspecified),i
Cc1ccc(S(=O)(=O)Nc2cccc3cccnc23)cc1,0.085
COC(=O)c1ccc(C2C(Oc3ccccc3C)C(=O)N2Cc2ccc(F)cc2)cc1 (stereo unspecified),i
CCN(c1ccccc1)S(=O)(=O)c1ccc(C(=O)Nc2nnc(COC)o2)cc1,i
COc1ccccc1-c1nnc(NC(=O)c2ccc(S(=O)(=O)N3CC(C)OC(C)C3)cc2)o1 (stereo unspecified),i
CCOc1ccc(CNc2ccc3c(c2)ncn3-c2ccc(OC)cc2)cc1,i
COc1ccccc1C(=O)NCCc1cc2ccc(C)cc2[nH]c1=O,i
Cc1ccc(Nc2c(-c3ccccn3)nc3ccc(Cl)cn23)cc1,i
CCOC(=O)c1cnc2c(OC)cccc2c1Nc1ccc(F)c(Cl)c1,i
Cc1ccc2c(c1)Oc1cc([N+](=O)[O-])cc(Oc3ccccc3C)c1C(=O)N2,0.049
CCOC(=O)c1cnc2ccccc2c1Nc1ccccc1C,i
SMILES,CBX7 inh
COc1ccc(CN2CC(C(=O)NC3CCCC3)CC2=O)cc1 (stereo unspecified),i
CCCCN1CCCc2cc(CN(CCCN3CCOCC3)C(=O)Nc3ccccc3)ccc21,i
COc1ccc(-c2nc(-c3cccc4ccccc34)[nH]c2-c2ccc(OC)cc2)cc1,i
COc1cccc(C2=NOC(C(=O)Nc3cccc(C(F)(F)F)c3)C2)c1 (stereo unspecified),i
COc1ccc(Cc2nnc(NC(=O)c3cccc(NC(=O)c4ccccc4)c3)s2)cc1,i
CCC1CCCCN1S(=O)(=O)c1ccc(C(=O)Nc2nnc(-c3ccc(Cl)s3)o2)cc1 (stereo unspecified),0.38
COc1ccc(CNc2cc(C)nc3c(-c4ccc(OC)c(OC)c4)c(C)nn23)cc1,i
O=C(Nc1nnc(-c2ccc(Cl)cc2Cl)s1)c1ccc(S(=O)(=O)N2CCCC2)cc1,i
Cc1cc(NC(=O)c2cc(-c3ccc(F)cc3)on2)no1,i
CCc1cccc(NC(=O)c2ccc(CNc3c(N4CCC(C)CC4)c(=O)c3=O)cc2)c1,i
O=C1C2=C(Nc3ccccc3SC2c2ccco2)c2ccccc21 (stereo unspecified),0.39
COc1ccc(/C=C/c2ccc3cccc(OCc4ccccc4)c3n2)cc1OC,i
c1ccc(Cc2nc(NCc3ccccn3)c3c4c(sc3n2)CCCC4)cc1,i
Cc1ccc(Nc2c(-c3ccsc3)nc3cccc(C)n23)cc1,i
COc1ccc(-c2nnc(NC(=O)c3ccc(S(=O)(=O)N4CC(C)CC(C)C4)cc3)o2)cc1 (stereo unspecified),i
CCCNC(=O)CCc1c(C)nc2cc(-c3ccc(Cl)cc3)nn2c1C,i
CCN1CCCc2cc(CN(CCN3CCOCC3)C(=O)Nc3ccc(Cl)cc3)ccc21,i
CC1CCN(CCCNC(=O)CCn2nc(-c3ccc(Cl)cc3)ccc2=O)CC1,i
CCN(CCCNC(=O)c1cc(-c2ccncc2)nc2ccccc12)c1ccccc1,0.31
Cc1c(C)n(CC(O)CNCc2ccccc2)c2ccccc12 (stereo unspecified),i
CC(=O)Nc1ccc(Nc2nc(-c3sc(NC(C)=O)nc3C)cs2)cc1,i
COc1cc(-c2nc3sc4c(c3c(=O)[nH]2)CCCC4)ccc1C,i
COc1ccc(-c2csc(Nc3cccc(C(=O)O)c3)n2)cc1,i
CCOc1ccccc1NC(=O)CSc1nccn1-c1cccc(C)c1,i
Cc1cc(NC2c3ccccc3C(=O)N2Cc2ccccc2)ccc1Br (stereo unspecified),i
COc1ccc(CCNC(=O)C2CCN(S(=O)(=O)c3cccc4cccnc34)CC2)cc1OC,i
CCc1ccc(NC(=O)c2cccc3c2C(=O)N(c2ccc(OC)cc2)C3)cc1,i
Cc1ccc2[nH]c3c(c2c1)CCCC3NCCCO (stereo unspecified),i
CCOc1ccc(Nc2ncnc3c2c(-c2ccccc2)cn3-c2ccc(C)cc2)cc1,i
COc1ccc(-n2c3c(cc(C(=O)Nc4ccc(F)cc4)c2=O)C(=O)CC(C)(C)C3)cc1,i
